Source: the supplement of paper PMC10981050
Values joined by “and” are separate entries in the source; they are usually repeats but may differ in a detail not shown here. Equal values may be shown once. Where a name gives a salt, the structure may show the parent alone.

Experiments:
Test in all cases: cell viability relative to vehicle control; higher = less cytotoxic
Details in all cases: 10 µM
K562 = tested on: K562
Outline: (§1)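 Each screen used CRISPR-edited mutant and wild-type clones from four leukaemia lines. Compounds were acoustically dispensed at a single 10 µM dose, and CellTiter-Glo luminescence was read after 48 h with the supernatant first removed. Viability was analysed in Genedata Screener and given as percent of the on-plate vehicle control.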

MARIMO = tested on: MARIMO
Outline: as §1

MOLM14 = tested on: MOLM14
Outline: as §1

OCI-AML2 = tested on: OCI-AML2
Outline: as §1

SMILES	cell viability (K562; SRSF2 genotype: SRSF2 P95H/wt)	cell viability (K562; SRSF2 genotype: SRSF2 wt/wt)	cell viability (MARIMO; SRSF2 genotype: SRSF2 P95H/wt)	cell viability (MARIMO; SRSF2 genotype: SRSF2 wt/wt)	cell viability (MOLM14; SRSF2 genotype: SRSF2 P95H/wt)	cell viability (MOLM14; SRSF2 genotype: SRSF2 wt/wt)	cell viability (OCI-AML2; SRSF2 genotype: P95H/wt)	cell viability (OCI-AML2; SRSF2 genotype: wt/wt)
c1ccc(-c2nn3c(c2-c2ccnc4cc(OCCN5CCOCC5)ccc24)CCC3)nc1	104% and 111%	97.1%	106%	120%	105%	110%	108%	117%
CC1(C)S[C@@H]2[C@H](NC(=O)[C@H](N)c3ccccc3)C(=O)N2[C@H]1C(=O)OCOC(=O)[C@@H]1N2C(=O)C[C@H]2S(=O)(=O)C1(C)C [Sultamicillin]	100% and 98.8%	106%	93.1%	101%	97.2%	102%	103%	116%
Cc1cc(Nc2cc(N3CCN(C)CC3)nc(Sc3ccc(NC(=O)C4CC4)cc3)n2)n[nH]1 [VX-680 (MK-0457, Tozasertib)]	16.4% and 18.7%	14.8%	53.6%	38%	6.03%	9.53%	14.4%	19.3%
CN(N=O)C(=O)NC1C(O)OC(CO)C(O)C1O (stereo not drawn) [Streptozotocin (STZ)]	103%	105%	98.3%	104%	97.2%	103%	100%	107%
O=C(NCc1ccccc1)c1csc(Nc2ccncn2)n1 [Thiazovivin]	100% and 101%	100%	80.5%	94.7%	37.8%	86.8%	46%	49.5%
CC(NC(=O)Cc1cc(F)cc(F)c1)C(=O)NC1C(=O)N(C)c2ccccc2-c2ccccc21 (stereo not drawn)	101% and 102%	108%	99.7%	94.5%	105%	104%	105%	107%
CC(=O)C1=C(O)C=C2Oc3c(C(C)=O)c(O)c(C)c(O)c3C2(C)C1=O (single isomer, unassigned; (+)) [(+)-Usniacin (D-Usnic acid)]	98.5% and 99.9%	97.7%	95.4%	106%	95%	99%	90.8%	98.9%
COc1ccc2c(O[C@@H]3C[C@H]4C(=O)N[C@]5(C(=O)NS(=O)(=O)C6CC6)C[C@H]5/C=C\CCCCN(C)C(=O)[C@@H]4C3)cc(-c3nc(C(C)C)cs3)nc2c1C	70.6% and 60.2%	62.9%	61.6%	75.3%	79.1%	71.6%	55.2%	58.8%
C=CC(=O)N1CCC[C@@H](n2nc(-c3ccc(Oc4ccccc4)cc3)c(C(N)=O)c2N)C1 [Btk inhibitor 2]	81.6% and 89.2%	84.8%	79.8%	90.2%	25.4%	25.4%	48.2%	52.1%
CC[C@@H]([C@H](C)O)n1ncn(-c2ccc(N3CCN(c4ccc(OC[C@@H]5CO[C@@](Cn6cncn6)(c6ccc(F)cc6F)C5)cc4)CC3)cc2)c1=O [Posaconazole]	55.7% and 75.6%	87%	55.6%	59%	62.2%	85.5%	18.1%	23.9%
CC1OC(OC2C(CO)OC(OCC3OC(OC(=O)C45CCC(C)(C)CC4C4=CCC6C7(C)CCC(OC8OCC(O)C(O)C8OC8OC(C)C(O)C(O)C8O)C(C)(CO)C7CCC6(C)C4(C)CC5)C(O)C(O)C3O)C(O)C2O)C(O)C(O)C1O (stereo not drawn) [Hederacoside C]	101% and 93%	95.3%	96.9%	101%	97.3%	98%	93.5%	106%
Cc1c(OCC(F)(F)F)ccnc1C[S+]([O-])c1nc2ccccc2[nH]1 (stereo not drawn) [Lansoprazole]	98% and 96.2%	90%	98.6%	104%	103%	95.5%	91.7%	102%
Cc1csc(-c2nnc(Nc3ccc(Oc4ncccc4-c4ccnc(N)n4)cc3)c3ccccc23)c1	67.2% and 86.6%	81.4%	91.6%	77.7%	53.3%	30.5%	38.5%	33.4%
CC1CCCCCCCCCCCCC(=O)C1 (stereo not drawn) [Muscone]	91.4% and 89.5%	87.4%	87.1%	97.1%	90.6%	89.2%	82%	90.7%
CSc1ccc(C(=O)/C=C/c2cc(C)c(OC(C)(C)C(=O)O)c(C)c2)cc1 [Elafibranor]	91.2% and 99.2%	88.1%	91.3%	91%	34.2%	30%	61.7%	57%
COc1ccc2cc3[n+](cc2c1OC)CCc1cc2c(cc1-3)OCO2 [Berberine chloride]	66.5% and 69.6%	65.3%	67.2%	66.7%	70.4%	81.3%	48.9%	53.8%
CS(=O)(=O)c1cccc(CNc2nc(Nc3ccc4c(c3)CCC(=O)N4)ncc2C(F)(F)F)c1	77% and 90.4%	98.3%	49.7%	48.8%	8.16%	5.1%	9.56%	16.9%
Cn1nnc(-c2ccc3c(c2)[nH]c2nc(Cc4ccccc4)nc(NC4CCC(N)CC4)c23)n1 (stereo not drawn)	0.17%	0.16%	0.14%	0.19%	0.11%	0.13%	0.18%	0.13%
COc1ccc(C=O)c(O)c1 [4-Methoxysalicylaldehyde]	97.5% and 89.5%	97.8%	93.5%	102%	99.4%	95.9%	97%	92%
COc1ccc(CC(=O)Nc2nc3c(s2)CCc2ccccc2-3)cc1OC	70.4% and 68.1%	68.3%	45.1%	26.8%	65.1%	76.5%	27.9%	34.9%
Nc1ncnc2c1ncn2[C@@H]1O[C@H](CO)[C@@H](O)[C@@H]1O [Vidarabine monohydrate]	105% and 101%	110%	86%	98.5%	97.6%	103%	110%	119%

SMILES	cell viability (K562; SRSF2 genotype: SRSF2 P95H/wt)	cell viability (K562; SRSF2 genotype: SRSF2 wt/wt)	cell viability (MARIMO; SRSF2 genotype: SRSF2 P95H/wt)	cell viability (MARIMO; SRSF2 genotype: SRSF2 wt/wt)	cell viability (MOLM14; SRSF2 genotype: SRSF2 P95H/wt)	cell viability (MOLM14; SRSF2 genotype: SRSF2 wt/wt)	cell viability (OCI-AML2; SRSF2 genotype: P95H/wt)	cell viability (OCI-AML2; SRSF2 genotype: wt/wt)
CC1=CCC2CC1C2(C)C (stereo not drawn)	99.8% and 101%	99.4%	95.5%	94.5%	98.5%	99.8%	97%	102%
CC[C@H]1OC(=O)C[C@@H](O)[C@H](C)[C@@H](O[C@@H]2O[C@H](C)[C@@H](O)[C@H](N(C)C)[C@H]2O)[C@@H](CCN2C[C@H](C)C[C@H](C)C2)C[C@@H](C)C(=O)/C=C/C(C)=C/[C@@H]1CO[C@@H]1O[C@H](C)[C@@H](O)[C@@H](OC)[C@H]1OC [Tilmicosin phosphate]	102%	108%	98%	103%	106%	101%	108%	112%
O=c1ncccn1[C@@H]1O[C@H](CO)[C@@H](O)[C@H]1O [Zebularine]	90.9% and 85.1%	82.2%	87.7%	91.4%	89.7%	89.7%	96.6%	86.6%
O=c1c(-c2ccc(O)cc2)coc2c([C@@H]3O[C@H](CO)[C@@H](O)[C@H](O)[C@H]3O)c(O)ccc12 [Puerarin (Kakonein)]	109% and 101%	97.2%	98.6%	101%	102%	102%	96.4%	102%
Cc1ccc(C(=O)c2cc(O)c(O)c([N+](=O)[O-])c2)cc1 [Tolcapone]	107% and 113%	112%	109%	111%	106%	109%	113%	97.3%
COc1nccc(-c2c(-c3ccc(F)cc3)ncn2C2CCC(O)CC2)n1 (stereo not drawn)	96.5% and 98.5%	89.3%	98.3%	110%	107%	107%	107%	107%
O=[N+]([O-])c1ccc(Nc2ccccc2-c2ccccc2)c2nonc12	104% and 97.4%	95.7%	96.7%	109%	94.2%	95.2%	103%	107%
CN1CCCC(n2nc(Cc3ccc(Cl)cc3)c3ccccc3c2=O)CC1 (stereo not drawn) [Azelastine hydrochloride (Astelin)]	87% and 91%	92.6%	88.1%	90.3%	78.9%	88.6%	75.9%	72.6%
COc1cccc(-c2cc(=O)c3ccccc3o2)c1N	95.9% and 95.1%	95.6%	69.9%	61.9%	99.5%	109%	73.1%	58%
O=c1[nH]cnc2nc[nH]c12 [Hypoxanthine]	98.8% and 108%	96.8%	101%	116%	103%	115%	103%	105%
Oc1ncnc2[nH]ncc12 [Allopurinol (Zyloprim)]	99% and 99.5%	104%	97.1%	98.3%	99.3%	96%	101%	104%
CCCCc1nc(Cl)c(CO)n1Cc1ccc(-c2ccccc2-c2nnn[nH]2)cc1 [Losartan potassium]	106% and 103%	104%	103%	114%	104%	104%	102%	106%
CCC(=O)NS(=O)(=O)c1ccc(-c2c(-c3ccccc3)noc2C)cc1 [Parecoxib Sodium]	102% and 91.9%	100%	101%	104%	93.4%	104%	92.3%	97.3%
Cn1c2ccccc2c2c3c(c4c5ccccc5n(CCC#N)c4c21)CNC3=O	104% and 99.7%	97.7%	85.5%	93.9%	42.6%	36.8%	62.8%	65.6%
C=C[C@]1(C)C[C@@H](OC(=O)CS[C@@H]2C[C@H]3CC[C@@H](C2)N3C)[C@]2(C)[C@H](C)CC[C@]3(CCC(=O)[C@H]32)[C@@H](C)[C@@H]1O [Retapamulin]	81.2% and 79.9%	84%	85.6%	84.6%	87.6%	84.5%	75.8%	84%
O=C1O[C@H]([C@@H](O)CO)C(O)=C1O [Vitamin C (Ascorbic acid)]	89.8% and 88.3%	85.8%	100%	92.8%	90.8%	95.1%	91%	93%
C=C[C@]1(C)C[C@@H](OC(=O)CSCCN(CC)CC)[C@]2(C)[C@H](C)CC[C@]3(CCC(=O)[C@H]32)[C@@H](C)[C@@H]1O [Tiamulin fumarate]	85.7% and 84.7%	89.8%	93.4%	91.3%	94.2%	93.7%	88.6%	96.6%
CC1CCC2(OC1)OC1CC3C4CCC5CC(OC6OC(CO)C(O)C(O)C6OC6OC(CO)C(O)C(O)C6O)CCC5(C)C4CCC3(C)C1C2C (stereo not drawn) [Timosaponin A3]	7.72% and 10%	28.3%	3.39%	3.93%	1.66%	0.73%	0.43%	0.73%
CC1(C)OC(=O)C=C[C@]2(C)[C@H]3CC[C@@]4(C)[C@H](c5ccoc5)OC(=O)[C@H]5O[C@]54[C@]3(C)C(=O)C[C@@H]12 [Obacunone]	103% and 98.1%	95.4%	92.7%	95.5%	97.4%	102%	91.1%	93.6%
CCCCOc1nc(N)c2c(n1)N(Cc1cccc(CN3CCCC3)c1)CC(=O)N2	86.2% and 92.1%	90%	87%	91.3%	97.2%	93.4%	97.4%	90.6%
